Assay outcomes from PubChem BioAssay.
KB-3-1 tox: kills parental KB-3-1 adenocarcinoma cells; 400,000 compounds, 1.4% hits; Potency, µM (titrated, usually from 46.1 µM), actives largely listed as cytotoxic; KB-3-1 viability, CellTiter-Glo ATP luminescence, 72 h; also: nearly all actives have a fitted effect of over 60% in size
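Luminescent ATP read-out (CellTiter-Glo) measures survival of drug-naive KB-3-1 cells after 72 h compound exposure at 37 °C. Titration series was screened from lowest to highest concentration, with DMSO vehicle plates as background controls.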
KB-V1 MDR tox: KB-V1 MDR subline cytotoxicity; AID 1347076; Potency, µM (top dose mostly 46.1 µM), usual class: cytotoxic; 400,000 compounds, 3.4% hits; KB-V1 MDR cells viability, CellTiter-Glo, 72 h; also: nearly all actives have a fitted effect of over 60% in size
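Cytotoxicity toward P-gp-expressing KB-V1 cells was determined as loss of CellTiter-Glo luminescence after 72 h at 37 degrees C. Compounds were tested in quantitative HTS format across a concentration range, with curves fitted to normalized data.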
HT1080-NT tox: kills 2HG-producing HT-1080-NT fibrosarcoma cells | Potency, µM (titrated, usually from 46.1 µM), usual class: cytotoxic | HT-1080-NT fibrosarcoma viability, CellTiter-Glo ATP luminescence, 48 h | AID 686970 | 360,000 compounds, 1.6% hits;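 also: NT is the 2HG producing partner of a matched IDH1 knockdown line; nearly all actives have a fitted effect of over 55% in size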
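750 cells/well, RPMI + 5% FBS; 2 h settle, compound pin-transfer, 48 h at 37 degrees C. CellTiter-Glo 10 min RT, luminescence. Normalized to DMSO and media-only wells.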
IL1B secr inh: inflammasome signaling inhibition, IL-1 beta readout. THP-1 LPS/ATP IL-1B secretion, AlphaLISA, 16 h; hits give low values. activity change, % at 57.5 µM. AID 743279. 360,000 compounds, 4.7% hits; in the data active = activity change below about -50%; inconclusive = mostly about -30% to -49%
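Secreted IL-1B measured by AlphaLISA bead assay after 16 h compound exposure of THP-1 cells; compounds (final up to 57.5 uM) added 1 h before LPS (250 ng/mL) and ATP (1.25 mM) stimulation; lower signal means less secretion.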
HT1080 IDH1KD tx: toxicity to HT-1080 IDH1 knockdown cells (counter line). 360,000 compounds, 2% hits. Potency, µM (highest dose often 46.1 µM), hits mostly cytotoxic. HT-1080 IDH1 knockdown viability, ATP luminescence, 48 h
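Knockdown cells (IDH1KD HT-1080) received compounds 2 h after plating at 750 cells/well and were kept 48 h at 37 °C in 5% FBS RPMI. A CellTiter-Glo luminescence read gave % activity for curve fitting.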
Numbers stand for hits; – = inactive; ? = inconclusive; · = not tested or not shown; ! = not confirmed by another sample; [ ] = dose if it differs, or a comment. An excerpt weighted towards active compounds, which were near 8.8% of everything screened. Unless noted, calls follow the shape of the dose curve; as a rule, active = well fitted curve in the direction sought with a large enough effect; inconclusive = small, poorly fitted or top-dose-only effect, or another doubt; inactive = no such curve, though single readings can be large; an effect the other way counts as inactive or inconclusive.

SMILES | KB-3-1 tox | KB-V1 MDR tox | HT1080-NT tox | IL1B secr inh | HT1080 IDH1KD tx
CN(C)S(=O)(=O)c1cccc(C(=O)Nc2ccc(C(=O)Nc3cccc(S(N)(=O)=O)c3)cc2)c1 | – | – | – | – | –
CCOC(=O)c1c(C)[nH]c(C)c1C(=O)CSc1nc2ccccc2c(=O)n1-c1ccc(Cl)cc1 | ? | 10µM | – | – | ?
COc1ccc(NC(=O)CN2c3cccc4cccc(c34)S2(=O)=O)cc1OC | – | ? | – | – | –
Cc1cc(C)nc(-n2nc(C)cc2NC(=O)CN2CCCC2)n1 | – | – | – | – | –
COc1cccc(OC)c1OCCN1CCCC1 | – | – | – | – | –
COc1ccc(Cl)cc1NC(=O)C(=O)NCc1ccncc1 | – | – | – | -52 | –
Cc1ccc(CNC(=O)c2ccc3c(c2)S(=O)(=O)c2ccccc2C3=O)o1 | – | – | – | – | –
Cn1cc([N+](=O)[O-])c(C(=O)Nc2ccn(C34CC5CC(CC(C5)C3)C4)n2)n1 | 4.6µM | 15µM | ? | – | ?
CCc1ccc(CNC(=O)Cc2ccc(NC(=O)C3=C(C)OCCS3)cc2)cc1 | 1.2µM | 1.2µM | 0.82µM | – | 1.3µM
O=C(N/N=C/c1ccc(Cl)cc1)c1cc(-c2cccnc2)nc2ccccc12 | 9.2µM | 9.2µM | ? | – | ?
CCO[C@H]1OC(C(=O)NCc2nc3ccccc3[nH]2)=C[C@@H](c2ccccc2)[C@@H]1CCCO | – | – | – | – | –
COC(=O)c1oc2ccc(Br)cc2c1NC(=O)CN1CCN(C)CC1 | – | – | – | -53.3 | –
O=C(Nc1nc2cc3c(cc2s1)OCO3)C1=COCCO1 | 6.5µM | – | 13µM | – | 18µM
COc1ccc(OC)c(/C=C/C(=O)N2CCN(S(=O)(=O)c3ccc(C)cc3C)CC2)c1 | ? | 3.7µM | – | – | –
O=c1oc2ccccc2nc1/C=C(O)/C=C\c1ccccc1 | – | – | – | -54 | –
CN1C(=S)SC(N(O)C(=O)Nc2ccc(Cl)c(Cl)c2)C1(C)C (stereo not drawn) | ? | 18.4µM | – | – | ?
CCOC(=O)C(NC(=O)c1cccc(Cl)c1)(OCc1ccc(F)cc1)C(F)(F)F (stereo not drawn) | ? | – | ? | -100 | ?
CCOC(=O)c1c(C)[nH]c(C)c1C(=O)COC(=O)c1sccc1C | – | 18.4µM | – | – | –
COc1ccc(C(=O)NNC(=O)c2ccc(C(C)(C)C)cc2)cc1 | – | ? | – | – | –
O=C(N/N=C/c1sc(N2CCOCC2)nc1-c1ccccc1)c1cccc(S(=O)(=O)N2CCOCC2)c1 | 4.1µM | – | 3.7µM | – | ?
CCCN1CCC(=NNc2ccc(S(N)(=O)=O)cc2[N+](=O)[O-])CC1 | – | – | – | – | –
CC(C)COCc1ccc(O)c2ncccc12 | ? | ? | 21µM | – | 10µM
CCOC(=O)/C=C/C(=O)Nc1ccc(S(=O)(=O)N(C)c2ccccc2)cc1 | – | – | ? | -109.8 | 20.6µM
Cc1ccc(C(=O)c2cc([N+](=O)[O-])ccc2N2CCCCC2)c(C)c1 | 0.82µM | 1.6µM | ? | – | ?
CCS(=O)(=O)N1CCC(c2nc(-c3ccc(C)cc3)no2)CC1 | ? | ? | – | – | –
SMILES | KB-3-1 tox | KB-V1 MDR tox | HT1080-NT tox | IL1B secr inh | HT1080 IDH1KD tx
CCN1C(=O)/C(=C2/Sc3ccccc3N2CC)S/C1=N\c1ncn[nH]1 | – | 23.1µM | – | -55.5 | –
Cc1cccc(OCC(=O)N/N=C/CC(C)c2ccccc2)c1C (stereo not drawn) | – | – | – | – | –
COc1ccccc1-c1c(C)nn2c(N3CCC(C)CC3)cc(C)nc12 | – | ? | – | -51 | –
CCN(C(=O)c1ccco1)C1C2CC3CC(C2)CC1C3 (stereo not drawn) | – | – | – | – | –
O=C(O)c1ccc(Cl)c(S(=O)(=O)Nc2cccc(C(=O)Nc3cccc(C(F)(F)F)c3)c2)c1 | – | – | – | – | –
Cn1c(CSCc2ccccc2Cl)nnc1SCC(=O)Nc1nccs1 | – | 20.6µM | – | – | –[9.24 µM]
CCc1ccc(S(=O)(=O)Nc2ccc(O)c3c(=O)cc(-c4ccccc4Cl)oc23)cc1 | – | – | – | – | –
CC(=O)Nc1nc(C)c(-c2csc(Nc3cccc(C(C)=O)c3)n2)s1 | ? | ? | ? | -79 | –
CC(C)(C)n1ncc2c(=O)n(CC(=O)NCc3ccc(F)cc3)cnc21 | 9.2µM | 9.2µM | ? | – | 13µM
Cc1ccc(C(=O)N2CCN3C(=O)c4ccccc4C23c2ccc(Cl)cc2)cc1 (stereo not drawn) | – | – | ? | – | ?
CCO[C@H]1OC(C(=O)NCc2nc3ccccc3[nH]2)=C[C@@H](c2csc3ccccc23)[C@@H]1CCCO | – | – | ? | – | ?
O=C(Nc1cc(S(=O)(=O)N2CCOCC2)ccc1N1CCCCC1)c1ccccc1Br | – | – | – | -59 | –
CCOC(=O)C1=C(C)n2c(s/c(=C/c3cccc([N+](=O)[O-])c3)c2=O)=NC1c1ccc(O)c(OC)c1 (stereo not drawn) | ? | 18.4µM | – | -78.2 | ?
COc1cccc(CCNC(=O)c2ccc(Cn3c(SCc4ccccc4)nc4cccnc43)cc2)c1 | – | – | · | · | ·
CCCCN(CC)CCCNC(=O)C1CCN(c2ncnc3c2sc2cccc(F)c23)CC1 | – | – | 21µM | -97 | 21µM
Cc1ccc2nc(-c3ccc(NC(=S)NC4CC(C)(C)NC(C)(C)C4)cc3)sc2c1 | ? | – | 23µM | -97 | ?
CC1=C(C(=O)OC2CCCC2)C(c2ccc(F)cc2F)CC(=O)N1 (stereo not drawn) | – | – | · | · | ·
COc1ccc(-c2csc(N(CCc3ccccc3)C(=O)COc3ccccc3)n2)cc1 | – | 16.4µM | – | – | –
COc1ccc(C(=O)Nc2ccc(-c3nc4ccccc4[nH]3)cc2)cc1OC | – | ? | · | · | ·
CC(=O)Nc1ccc(S(=O)(=O)NC2(C(F)(F)F)NC(=O)N(c3ccc(C)cc3)C2=O)cc1 (stereo not drawn) | – | – | – | – | –
CC(C)c1ccc(S(=O)(=O)c2cc3cc(Br)ccc3oc2=O)cc1 | ? | ? | 13µM | – | 13µM
CCCCn1c(N)c(N(CCC(C)C)C(=O)c2ccc(C)c(S(=O)(=O)N3CCOCC3)c2)c(=O)[nH]c1=O | – | – | – | – | –
Cc1cc(Br)cn2ccnc12 | – | – | – | – | –
COc1ccc(S(=O)(=O)N2CCC(C(=O)NN3CCCCC3)CC2)cc1OC | – | – | – | – | –
CCC1(c2ccc(Cl)cc2)NC(=O)N(CC(=O)NC2CCCCCC2)C1=O (stereo not drawn) | – | – | – | – | –
SMILES | KB-3-1 tox | KB-V1 MDR tox | HT1080-NT tox | IL1B secr inh | HT1080 IDH1KD tx
O=C(O)Cc1c[nH]c2ccccc12 | – | – | – | – | –
CCOC(=O)C[C@H]1c2cc(C(F)(F)F)ccc2S(=O)(=O)N1Cc1ccccc1 | – | 10µM! | – | – | –
c1cc(CSc2nnc(-c3ccc4c(c3)OCO4)o2)ccn1 | – | 23.1µM | – | – | –
C[C@H]1CN([C@@H](C)CO)C(=O)Cc2cc(NC(=O)CCC(F)(F)F)ccc2O[C@H]1CN(C)Cc1ccc(-c2ccccc2)cc1 | ? | ? | 23.1µM | – | 20.6µM
O=c1/c(=C/c2ccccn2)sc2n1CN(c1ccccc1)CN=2 | – | – | – | – | –
C[C@@H](NC(=O)c1nc[nH]c1C(=O)NCCCCCNC(=O)OC(C)(C)C)c1ccccc1 | – | ? | – | – | –
COc1ccc(OC)c(NC(=O)CSc2ncnc3c2cnn3-c2ccccc2Cl)c1 | ? | ? | – | -79.4 | –
